# FMDV inh: High Throughput Screening for Foot and Mouth Disease Virus Antivirals. FMDV antiviral cell-based qHTS. Potency, µM (doses to about 57.9 µM), hits mostly inhibitors. 410,000 tested, 1.2% active; calls by dose curve; tested in HEK293T cells; note: read-out not given here; nearly all actives have a fitted effect of over 45% in size
# TbPYK inhibitor: qHTS of Trypanosoma Brucei Inhibitors. pyruvate kinase (Trypanosoma brucei), Q57TT1. TbPYK enzyme, Kinase-Glo Plus ATP luminescence, 45 min. Potency, µM (highest dose often 76.8 µM), most hits filed as inhibitors. 410,000 tested, 0.12% active; note: nearly all actives have a fitted effect of over 50% in size
#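 Assay buffer: 50 mM TEA pH 7.2, 100 mM KCl, 10 mM MgCl2, 0.05% BSA, 0.01% Tween-20. Pyruvate kinase from T. brucei plus substrate met compound, then ADP (130 uM final). Luminescence was read post 45 min RT.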
# RE007 growth inh: qHTS Assay for Inhibitors of the HIV-1 protein Vpr. 360,000 tested, 0.21% active. Potency, µM (highest dose often 92.2 µM), hits mostly inhibitors. AID 651644, 2012. S. pombe RE007 Vpr strain, BacTiter-Glo ATP luminescence, 24 h; active = well fitted falling curve with a large enough effect; inconclusive = small, poorly fitted or top-dose-only effect; inactive = no such curve, though single readings can be large or run the other way; note: nearly all actives have a fitted effect of over 50% in size
#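 Fission yeast strain RE007, carrying one chromosomally integrated HIV-1 vpr copy, was seeded at OD 0.01 in PMG+AL medium with 23 nL pinned compound. After 24 h at 30 °C and 99% humidity, viability was read by BacTiter-Glo luminescence.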
# Sm TGR inh: qHTS Assay for the Inhibitors of Schistosoma Mansoni Peroxiredoxins; purified TGR, DTNB reduction, TNB absorbance 405 nm; Potency, µM (titrated, usually from 114 µM), actives largely listed as inhibitors; 360,000 tested, 3% active; AID 485364, 2010; note: nearly all actives have a fitted effect of over 60% in size
#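 First, TGR (20 nM dispensed) and NADPH were mixed with compound. Second, a 15 min room-temperature incubation followed. Third, further NADPH and then DTNB were added to start the reaction. Finally, TNB absorbance was monitored kinetically.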
# Hits are given with their value; – = inactive; ? = inconclusive; · = no result given; [ ] = dose if it differs, or a comment. Hits are enriched below; roughly 3.7% of the tested compounds scored in any of these assays. Unless noted, calls come from the whole dose curve; as a rule, active = well fitted curve in the direction sought with a large enough effect; inconclusive = small, poorly fitted or top-dose-only effect, or another doubt; inactive = no such curve, though single readings can be large; an effect the other way counts as inactive or inconclusive.
SMILES,FMDV inh,TbPYK inhibitor,RE007 growth inh,Sm TGR inh
O=C(NCc1ccco1)C(c1ccncc1)N(CCC1=CCCCC1)C(=O)Cn1nnc2ccccc21 (centres undefined),–,–,–,44.7µM
COc1ccc(-c2csc(NC(C)=O)n2)cc1OC,–,–,–,–
C=CCSc1nnc(NC(=O)c2cn(CC)c3nc(C)ccc3c2=O)s1,–,–,–,50µM
O=C(CSc1ncnc2c1nnn2Cc1ccc(F)cc1)NC1CCCCC1,–,–,–,–
O=C1c2cccc3c([N+](=O)[O-])ccc(c23)C(=O)N1c1nccs1,35µM,–,?,1.8µM
CN1C=C/C(=C\c2cc[n+](C)c3ccccc23)c2ccccc21,18µM,–,3.2µM,–
COC(=O)c1sc(=S)sc1C(=O)OC,·,–,31.6µM,–
COc1ccccc1/C=c1\sc2nc(-c3ccccc3OC)nn2c1=O,–,–,–,–
CCCc1nc(SCC(=O)N2CCN(c3ccccc3)CC2)c2c(=O)n(C)c(=O)n(C)c2n1,?,–,–,–
C=CCN=C1NN=C(c2cc(C)n(CC=C)c2C)CS1,18µM,?,–,–
COc1ccc(N2CCN(c3nc4ccc(C)cn4c(=O)c3C=O)CC2)cc1,–,–,–,–
CCCCOCCOc1nc(-c2ccc(C(=O)O)c(F)c2)sc1C,·,–,·,·
O=C(O)c1cccc(Nc2ccc([N+](=O)[O-])c3nonc23)c1,–,–,–,–
CC(=O)c1ccc(NC(=O)c2cn(-c3ccccc3)nc2-c2ccc(Br)cc2)cc1,?,–,·,–
Cc1cccc(C)c1N1C(=O)C2ON(c3ccccc3)C(c3ccncc3)C2C1=O (centres undefined),–,–,–,–
CCN(CC)CCN=Cc1c(O)n(CCc2ccccc2)c(=O)[nH]c1=O,–,–,–,25µM
NC1(C#Cc2ccc3oc(=O)c(-n4cc(-c5ccsc5)nn4)cc3c2)CCCCC1,–,–,–,56µM
CCC(=O)N1CCc2cc(S(=O)(=O)N(CC)c3cccc(C)c3)ccc21,–,–,–,–
S=C(Nc1cccnc1)Nc1ccccc1Br,–,–,–,6.3µM
COc1ccc(C2c3c(n(C)c4ccccc34)C(=O)N2CC(=O)Nc2cccc(Cl)c2C)cc1 (centres undefined),–,–[15.4 µM],·,–
O=[N+]([O-])c1ccc2c(c1)S(=O)(=O)C=C2,32µM,·,·,·
CN(C)S(=O)(=O)c1cccc2c1C(=O)c1ccccc1C2=O,–,–,–,25.1µM
COc1cccc(-c2nc(CS(=O)CC(=O)NCCc3ccccc3)c(C)o2)c1 (centres undefined),–,–,–,20µM
Cn1cc(CN2CCC(C3(c4ccccn4)NC(=O)N(CC4CCCO4)C3=O)CC2)c2ccccc21 (centres undefined),–,·,·,·
c1ccc(-n2nnnc2Sc2ncnc3sc4c(c23)CCCC4)cc1,28µM,–,–,–
SMILES,FMDV inh,TbPYK inhibitor,RE007 growth inh,Sm TGR inh
COc1cccc(CN(C(=O)/C=C/c2ccco2)C2CCS(=O)(=O)C2)c1 (centres undefined),–,–,–,7.9µM
COc1ccc(CNC(=O)C2CCN(C(=O)c3ccc(F)cc3)CC2)cc1OC,–,–,–,–
Cc1ccc(C)c(N2CCN(C(=O)c3cc4c(=O)oc5ccccc5c4s3)CC2)c1,–,–,·,89µM
Cc1ccc2c(=O)cc(CSCC(=O)Nc3nnc(C)s3)[nH]c2c1,–,–,·,–
O=C(/C=C/c1ccc(N2CCCCC2)c([N+](=O)[O-])c1)c1ccc(S(=O)(=O)N2CCCC2)cc1,20µM,–,–,–
CC(=O)[C@@H]1[C@@H]2C(=O)N(c3ccc(F)c(Cl)c3)C(=O)[C@@H]2C2c3ccccc3C=CN21 (some centres undefined),·,·,·,35.5µM
CC(=O)c1cccc(NC(=S)NC(=O)c2cccc(C)c2)c1,–,–,·,28.2µM
O=C(NCCN1Cc2ccccc2OC(c2ccsc2)C1)c1cncs1 (centres undefined),–,·,·,·
COc1ccc(C2(CNC(=O)C(=O)Nc3ccc(C)c(Cl)c3)CCCC2)cc1OC,?,–,·,–
CCCCn1c(NCc2ccc3c(c2)OCO3)nc2ccccc21,–,–,–,–
CCN1CCCC(Sc2nc3c([nH]2)c(=S)n(C)c(=O)n3C)C1 (centres undefined),–,–,·,40µM
